High-throughput results deposited in PubChem BioAssay by several laboratories.
CendR NRP1 mod – NRP-1/CendR interaction modulation; FAM-RPARPAR peptide binding to NRP-1, fluorescence polarization; inhibition, % at 25 µM; 360,000 compounds, 0.85% hits; AID 602438;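 active means inhibition or corrected inhibition above about 18%, plus a signal ratio from 0.5 to 1.5, limit read from the data, passing the limit was not always enough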
proKLK7 act – activates the human kallikrein-7 zymogen; purified proKLK7, EDANS-DABCYL substrate fluorescence; 100% is mature enzyme control, 0% vehicle; activation, % at 7 µM; 370,000 compounds, 0.9% hits;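 active means activation above the mean of all tested compounds plus 3 SD, computed per campaign excluding outliers beyond control limits, cut at about 13% in these data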
ADAM10 inh – inhibitors of human ADAM10; AID 720582; inhibition, % at 7 µM; O14672; recombinant ADAM10, EDANS/DABCYL FRET peptide cleavage, 3 h; 370,000 compounds, 0.62% hits;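 active means inhibition above a per-campaign cutoff equal to the mean of compounds falling between control-based bounds plus 3 SD, cut at about 20% in these data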
Target sequence (O14672 214-748 limits assumed): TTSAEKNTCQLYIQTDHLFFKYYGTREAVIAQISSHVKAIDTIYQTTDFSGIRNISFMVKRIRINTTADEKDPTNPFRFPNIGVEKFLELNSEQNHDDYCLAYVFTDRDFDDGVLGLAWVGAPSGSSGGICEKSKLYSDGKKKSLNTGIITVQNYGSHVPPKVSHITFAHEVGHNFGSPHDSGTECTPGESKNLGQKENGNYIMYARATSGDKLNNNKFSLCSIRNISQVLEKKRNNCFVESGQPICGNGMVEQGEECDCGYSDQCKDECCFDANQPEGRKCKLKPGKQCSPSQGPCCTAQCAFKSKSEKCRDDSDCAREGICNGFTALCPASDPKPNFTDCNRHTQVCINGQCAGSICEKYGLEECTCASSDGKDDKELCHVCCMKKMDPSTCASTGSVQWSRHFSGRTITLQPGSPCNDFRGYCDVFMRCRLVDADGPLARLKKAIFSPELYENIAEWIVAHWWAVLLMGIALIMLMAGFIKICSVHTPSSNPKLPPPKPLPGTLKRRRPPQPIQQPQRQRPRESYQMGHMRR
ADAM17 inh – inhibitors of human ADAM17. 370,000 compounds, 0.83% hits. recombinant ADAM17, EDANS/DABCYL FRET peptide cleavage. P78536. inhibition, % at 6.95 µM. AID 720648;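 active means inhibition above the mean of compounds lying between control limits plus 3 SD, set per campaign, cut at about 8.5% in these data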
HGIII-sPLA2 inh – Blocks human group III sPLA2 activity; Q9NZ20; QFRET BODIPY PC-A2 liposome hydrolysis, fluorescence; inhibition, % at 12.2 µM; 370,000 compounds, 0.56% hits;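 active means inhibition above mean plus 3 SD of compounds lying within the high and low control bounds, cut at about 19% in these data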
Of the large screens only hits and unclear results are named; the others gave an inactive call. Most compounds without a hit are left out; they make up all but 3.4% or so of the library.

O=[N+]([O-])c1ncccc1OCCOc1ccc(Cl)cc1Cl	none (no result: CendR NRP1 mod, proKLK7 act)
CC[C@H](CCC(=O)N(c1ccccc1)c1ccccc1)c1ccc(C)cc1	none (no result: CendR NRP1 mod)
OCc1ccccc1OCCCOc1cccc2cccnc12	CendR NRP1 mod 33
COc1cc(O)ccc1/C=N/NC(=O)c1ccc([N+](=O)[O-])cc1	none
CCCC[C@@H](CCCc1ccc(F)cc1)CCC(=O)N(c1ccccc1)c1ccccc1	none (no result: CendR NRP1 mod)
Cc1nc2ccccn2c1C(O)(c1ccccc1)c1ccccc1	none (no result: CendR NRP1 mod, proKLK7 act)
Cc1cc2nc(/C=C/c3cccnc3)[nH]c2cc1C	proKLK7 act 44
CNC(=O)C(=O)NCC1OCCCN1S(=O)(=O)c1ccc(F)cc1C (stereo unspecified)	CendR NRP1 mod 27.2
CC(=O)N1CCN(c2ccc(NC(=S)NC(=O)c3ccc(C)c([N+](=O)[O-])c3)cc2)CC1	none
CC(C)C[C@@H]1COc2cc(N3CCSCC3)ccc2S(=O)(=O)N1C	none (no result: CendR NRP1 mod)
Oc1ccccc1C1Nc2cccc3cccc(c23)N1	none
CCOC(=O)C1=C(C)Nc2nnnn2C1c1ccccc1Cl (stereo unspecified)	none
Cc1ccc(S(=O)(=O)Nc2cccc(C(=O)N3CCOCC3)c2)cc1	CendR NRP1 mod 23
COCCCn1c(=N)c(C(=O)NCc2ccc3c(c2)OCO3)cc2c(=O)n3ccccc3nc21	none
Cc1ccc(-c2cc(C(=O)Nc3ccc(S(=O)(=O)N4CC(C)OC(C)C4)cc3)[nH]n2)c(O)c1 (stereo unspecified)	none
C=CCNS(=O)(=O)c1cccc(C(C)=O)c1	none
C[C@H]1[C@H](c2ccccc2)Oc2cccc(NCCc3ccccc3)c2S(=O)(=O)N1Cc1cccc(Cl)c1	none (no result: CendR NRP1 mod)
O=C(Nc1ccc2nc(-c3ccccc3)[nH]c2c1)c1ccco1	none
COc1ccccc1NC(=O)c1nn(C)c(C(=O)Nc2ccccc2OC)c1[N+](=O)[O-]	none
CC(C)(C)OC(=O)[C@H](CCCCN)NC(=O)c1nc[nH]c1C(=O)NCCCCCN	CendR NRP1 mod 21
CC(C)(C)OC(=O)NCc1ccc(CNC(=O)c2nc[nH]c2C(=O)NCc2ccc(CNC(=O)OC(C)(C)C)cc2)cc1	ADAM17 inh 12
O=c1[nH]c2ccc(N/C(=N/S(=O)(=O)c3ccccc3)c3ccccc3)cc2[nH]1	CendR NRP1 mod 21
Cc1cc(Br)ccc1OCCCN1CCC(C(O)(c2ccccc2)c2ccccc2)CC1	none (no result: CendR NRP1 mod)
COc1ccc(N(CC(O)CN2CCCCC2)S(=O)(=O)c2ccc(C)cc2)cc1 (stereo unspecified)	CendR NRP1 mod 24
COC(=O)c1ccccc1NC(=O)c1cc2ccccc2o1	none
O=C(CC1C(=O)NCCN1C(=O)Nc1ccccc1)Nc1cccc(C(F)(F)F)c1 (stereo unspecified)	CendR NRP1 mod 44
CC(CN1CCCCC1)OC(=O)c1ccc(Cl)cc1Cl (stereo unspecified)	CendR NRP1 mod 22
C=C1C(=O)[C@]23C[C@H]1CC[C@H]2[C@]1(C)CCC[C@@](C)(C(=O)OC)[C@H]1C[C@@H]3O	none (no result: CendR NRP1 mod)
C=CCN1C(=O)[C@H](CC(=O)NCc2ccc(C)o2)[C@@]2(C(=O)OCC)CCCC=C12	none (no result: CendR NRP1 mod)
O=C(O)c1ccccc1SCc1nc2ccccn2c1Br	none
CCOC(=O)N1CCN(C(=O)C2CCC(CNS(=O)(=O)c3ccc(Cl)cc3)CC2)CC1 (stereo unspecified)	CendR NRP1 mod 27
COC(=O)[C@]12C[C@H](CC(=O)NCc3cccc(C(F)(F)F)c3)C(=O)N(Cc3ccc(Cl)cc3Cl)C1=C[C@H](C(C)(C)C)O[C@@H]2C	none (no result: CendR NRP1 mod)
C#CCN(C[C@@H]1[C@@H](OC(=O)Nc2cccs2)[C@@H](OC(=O)Nc2cccs2)Cn2c(=O)ccc(=O)n21)S(=O)(=O)c1ccc(C)cc1	ADAM17 inh 10
O=C(Cn1cnc2ccccc2c1=O)N1CCN(C(=O)C2CCCO2)CC1 (stereo unspecified)	none (no result: CendR NRP1 mod)
C=CCNS(=O)(=O)c1cccc2cc(C(=O)O)c(O)cc12	proKLK7 act 27
COC(=O)c1ccccc1NS(=O)(=O)c1ccc(NC(C)=O)cc1	CendR NRP1 mod 35
COc1ccc(NC(=O)c2ccc(OC)c(S(=O)(=O)N3CCCCC3C)c2)cn1 (stereo unspecified)	CendR NRP1 mod 27
CCN(CC)S(=O)(=O)c1ccc2c(c1)nc(CCC(=O)Nc1cccc(C(F)(F)F)c1)n2CC	ADAM17 inh 10
C[n+]1cccc2cccc([O-])c21	CendR NRP1 mod 28
O=C(O)CCCC(=O)N1CCc2cc(S(=O)(=O)N3CCc4ccccc43)ccc21	CendR NRP1 mod 30
COc1cc2c(c(OC)c1OC)-c1c(cc3c(c1OC)OCO3)[C@@H](OC(C)=O)[C@H](C)[C@H](C)C2	CendR NRP1 mod 27
COC(=O)[C@]12C[C@H](CC(=O)NCc3ccccc3)C(=O)N(Cc3ccc(Cl)cc3Cl)C1=C[C@H](C(C)(C)C)O[C@@H]2C	none (no result: CendR NRP1 mod)
CC1C=CC=CCCC=CC=CC=CC=CC(OC2O[C@H](C)[C@@H](O)[C@H](N)[C@@H]2O)CC(O)C(C(=O)O)C(O)CC(=O)CC(O)C(O)CCC(O)CC(O)CC(O)CC(=O)OC(C)C(C)C1O (stereo partly specified)	none (no result: CendR NRP1 mod)
CCCCNC(=O)C[C@H]1C[C@@]2(C(=O)OCC)CCCC3=C2N(CCC3)C1=O	none (no result: CendR NRP1 mod)
S=C(Nc1ccc(Oc2ccccc2)cc1)NC1CCCCCC1	ADAM17 inh 9.5
CCCC1CCC2(CCC(=O)N2CCO)CC1 (stereo unspecified)	none (no result: CendR NRP1 mod)
Nc1ncnc(Nc2cccc(C(F)(F)F)c2)n1	none
O=C1COc2ccc(C(=O)COC(=O)CCc3ccc(S(=O)(=O)N4CCOCC4)cc3)cc2N1	CendR NRP1 mod 35
CC1CCN(C(=O)N[C@@H](Cc2ccccc2)C(=O)O)CC1	CendR NRP1 mod 20
COc1cccc(-c2nnc(SCC(=O)Nc3ccc(OCc4ccccc4)cc3)n2Cc2ccco2)c1	none (no result: CendR NRP1 mod)
Cc1cccc(C)c1NC(=O)Cn1nnc(-c2ccncc2)n1	none (no result: CendR NRP1 mod)
COc1ccc(CNC(=O)c2cc3c(=O)n4ccccc4nc3n(Cc3cccnc3)c2=N)cc1	none
CC(=O)Nc1sc(C)c(C)c1C(=O)OCC(=O)N(CC(C)C)C1CCS(=O)(=O)C1 (stereo unspecified)	CendR NRP1 mod 28
COc1ccc(NC(=O)CCSc2ccc(C)cc2)cc1S(=O)(=O)Nc1ccccc1Cl	none
Cc1nc(C)c(N)c(=O)[nH]1	CendR NRP1 mod 24
COc1ccc(N2CCN(C(=O)c3ccc(Br)cc3)CC2)c([N+](=O)[O-])c1	CendR NRP1 mod 16
COc1ccc(C2CC(c3ccccc3)=NN2C(=O)c2ccc(F)cc2)cc1 (stereo unspecified)	none
N#C/C(=C(\O)c1ccco1)c1ccccn1	none
O=C(c1cc2ccccc2o1)N1CCN(S(=O)(=O)c2c(F)cccc2F)CC1	CendR NRP1 mod 33
Cc1c(C)n2c(SCC(=O)NC3CCCCC3)nnc2[nH]c1=O	none
COc1cc(OC)c2ccc(=O)oc2c1C(CCN1CCCCC1)c1ccc(N(C)C)cc1 (stereo unspecified)	CendR NRP1 mod 18.3
CCC(=O)N1N=C(c2cccs2)CC1c1ccco1 (stereo unspecified)	CendR NRP1 mod 40
COC(=O)CNc1ccc2c(c1)OCO2	CendR NRP1 mod 25
